The list is not random: actives were taken first. Their share in the collection is about 13%.
Pf growth 48h = P. falciparum growth inhibition at 48 hours (one generation) | P. falciparum luciferase growth in erythrocytes, 48 h | Potency, µM (highest dose often 28.7 µM), inactives show at the highest dose activity change, negative = inhibition, usual class: inhibitors | actives 5.9% (n = 310,000) | AID 504832; further: potency means the concentration at half of the fitted maximal effect
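Erythrocytes infected with P. falciparum carrying an integrated firefly luciferase reporter (2% hematocrit, 0.1% parasitemia final) were exposed to compounds in RPMI 1640 with 0.5% Albumax at 37 C, 5% CO2. Growth inhibition was scored as reduced luminescence.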
HCMV antiviral = human cytomegalovirus inhibition; HFF cells, HCMV-luciferase reporter, 72 h; hits give low values; activity change, negative = inhibition, % at 57.5 µM; actives 4.5% (n = 410,000); AID 1259415; in the data active means activity change below about -60%; inconclusive means no clear call, values can overlap the other calls; inactive means above about -39%
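Inhibition of viral replication was scored as loss of reporter luminescence in HFFs infected with HCMV-luciferase (MOI 1 PFU/cell) for 72 h; compounds tested at 2 doses, normalized to buffer and Salinomycin controls.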
Pf growth 96h = inhibits malaria parasite growth, 96 h | P. falciparum luciferase reporter growth, 96 h | Potency, µM (doses to about 28.7 µM), for the others: at the highest dose activity change, negative = inhibition, hits mostly inhibitors | actives 6.9% (n = 320,000) | AID 504834; further: potency means the concentration at half of the fitted maximal effect
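Cell-based qHTS: luciferase-tagged P. falciparum in erythrocytes (2% hematocrit, 0.05% parasitemia final) incubated with compounds for 96 hours, 37 C, 5% CO2; luciferase detection reagent then added and luminescence measured.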
HCV inh = inhibitors of hepatitis C virus infection | Huh7.5.1 HCVcc-Cre infection, luciferase reporter, 44 h | Potency, µM (series often up to 41.8 µM), without a hit: at the highest dose activity change, negative = inhibition, actives largely listed as inhibitors | actives 3.4% (n = 340,000); further: potency means the concentration at half of the fitted maximal effect
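Compounds are dispensed onto cells plated 4 h earlier at 1,000 per well, with HCVcc-Cre virus (about 0.5 moi) added next. Following 44 h of culture, luminescent signal is measured for 15 sec after 15 min with substrate at room temperature.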
An asterisk follows results filed as active; ? = inconclusive; . = no result shown; [ ] = another dose, or the depositor's remark. Unless noted, the call rests on the fitted dose curve; in most records, active means well fitted inhibition curve with a large enough effect; inconclusive means small, poorly fitted or top-dose-only effect, or another doubt; inactive means no such curve, though single readings can be large or run the other way. On the % scale 0 is the no-effect control and ±100 the full control effect.

SMILES	Pf growth 48h	HCMV antiviral	Pf growth 96h	HCV inh
COc1ccc(OC)c([C@@H](O)[C@H](C)NC(C)(C)C)c1	4%	2	-5%	12%[8.37 µM]
CCC(=O)N1CCc2cc(S(=O)(=O)N(C)c3ccc(OC)cc3OC)ccc21	-4%	-23	35%	-17%
O=C(CSc1nnc(C2COc3ccccc3O2)o1)N1CCCCC1 (configuration not stated)	.	-15	?	4%
CC1CCCN(C2=NC(=O)/C(=C/c3cn(-c4ccccc4)nc3-c3cccc(S(=O)(=O)N(C)C)c3)S2)C1 (configuration not stated)	?	-14	1.7µM*	?
CC(=O)Nc1ccc(C2(c3ccc(NC(C)=O)cc3)NC(=O)c3ccccc32)cc1	1.3µM*	22	46%	16%
Clc1ccc(-n2nnnc2CN2CCOCC2)cc1	6%	37	53%	10%
O=C1OC2(O)C3C4C=CC(C4)C3C(=O)N2c2ccccc21 (configuration not stated)	2.3µM*	33	46%	30%
Cn1c(=O)oc2cc(S(=O)(=O)N3CCCC(C(=O)Nc4ccc(Br)cc4F)C3)ccc21 (configuration not stated)	.	-18	.	.
CCCCOc1cccc(C2c3c(-c4cc(C)ccc4O)n[nH]c3C(=O)N2CCOC)c1 (configuration not stated)	.	-39	.	.
Cc1cc(NC(=O)c2ccc(Br)o2)cc(-c2nc3ccccc3o2)c1O	.	9	.	.
O=c1c(C=Nc2ccc(Oc3ccccc3)cc2)c[nH]n1-c1cccc(Cl)n1	5%	-65*	17%	16%
Oc1ccccc1CNn1cnnc1	36%	-100*	37%	27%
C/C=C(\C)C(=O)N[C@@H](c1ccccc1)[C@@H](O)C(=O)O[C@H]1C[C@@]2(O)[C@@H](OC(=O)c3ccccc3)C3[C@](C)(C(=O)[C@H](O)C(=C1C)C2(C)C)[C@@H](O)C[C@H]1OC[C@@]31OC(C)=O (some centres not stated)	0.066µM*	22	0.074µM*	?
CCCN1C(=O)/C(=N\OCC(=O)NC23CC4CC(CC(C4)C2)C3)c2ccccc21	15µM*	?	?	?
O=C(O[C@H]1CC[C@@]23CCCN2C(=O)CCC[C@H]3[C@H]1Cc1ccccc1)N1CCN(c2ccccc2)CC1	.	3	.	.
CC(NC(=O)CCl)c1ccc(Cl)c(Cl)c1 (configuration not stated)	.	20	3.7µM*	?
CC1(C(=O)NCCc2c[nH]c3ccccc23)CCN1CC1CCCCC1 (configuration not stated)	.	-64*	.	.
COC(=O)C1=C(c2ccc(OC(F)(F)F)cc2)C[C@@H]2CC[C@H]1N2C(=O)NCCOc1ccc(OC)cc1	?	-24	5.9µM*	?
Cc1nc(N2CCCCC2)c2c(C)c(C(=O)Nc3ccccc3C(F)(F)F)sc2n1	9.3µM*	?	?	?
Cn1c(=O)c2cc(NC(=O)Nc3cccnc3)ccc2n1Cc1ccc(Cl)cc1	.	-97*	.	.
CCc1nnc(NC(=O)c2cc(=O)c3cc(C)c(C)cc3o2)s1	.	-4	.	.
Cc1ccc(C)c(NC(=O)Cn2cc(C(=O)c3cccs3)c3ccccc32)c1	.	-27	.	.
CCCN(CCC)C(=O)C1CCN(c2ccc(S(=O)(=O)N3CCOCC3)cc2[N+](=O)[O-])CC1	?	?	5.2µM*	-3%
CCc1cccc(C)c1NC(=O)CSc1nc2ccccc2nc1N1CCOCC1	.	12	.	.
O=C(CN(c1cccc(Cl)c1)S(=O)(=O)c1ccc(Cl)cc1)N1CCc2ccccc2C1	12µM*	7	62%	7%
SMILES	Pf growth 48h	HCMV antiviral	Pf growth 96h	HCV inh
Cc1ccccc1CNC(=O)CN(c1cccc(C)c1C)S(C)(=O)=O	.	9	.	.
CCOc1ccc(CN(C)Cc2cc(=O)oc3c(C)c(C)ccc23)cc1OC	.	-15	.	11µM*
CCCNC(=O)C1(C)CCCN(CCC(=O)c2ccccc2)C1 (configuration not stated)	.	-8	.	.
O=c1ccnc(Nc2ccc([N+](=O)[O-])cc2)[nH]1	.	-71*	.	-20%
CNc1nc(-c2ccc3c(c2)CCN3C(=O)c2ccc(F)cc2)cs1	20%	-19	?	?
COC(=O)/C(C#N)=C/N(C)C	2.3µM*	44	46%	12%
CN(C)c1ccc(NC(=O)Nc2ccc3c(c2)c(=O)n(C)n3Cc2ccccc2)cc1	.	-30	.	.
Cc1cccc(C(=O)n2nc(-c3cccnc3)nc2NCc2ccc(F)cc2)c1	.	5	.	.
